# Assay results: PubChem BioAssay (Tox21)
# “And” between values parts separate entries of the source, which are not always exact repeats. Equal entries are not always repeated. Results filed as inconclusive are left out. Where a call stands in place of a potency, no number is given. Some compounds were tested as several samples or in several runs, with calls that do not always agree. The source made the active and inactive calls. The call rests on the fitted dose curve; in most records, active means well fitted activation curve with a large enough effect in the repeat runs; inconclusive means weak or mixed curves; inactive means flat fitted curve, though single readings scatter.
# Assay: A CellTox Green Cytotoxicity Assay to monitor cytotoxicity in HepG2 cells - 8 hour (AID 1224890); further: nearly all actives have a fitted effect of over 45% in size
# Conditions: CellTox Green fluorescence; series mostly up to 76.8 µM
# Procedure, shortened: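 Continuous culture of HepG2 cells with a membrane-impermeant DNA dye; rising fluorescence marks dead cells. Compound exposure lasted up to 40 h at 37 C, with reads every 8 h from 0 h.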
# Potency means the concentration at half of the fitted maximal effect.
row,Structure (SMILES),Potency
1,CCCCC(CC)COC(=O)c1ccc(C(=O)OCC(CC)CCCC)c(C(=O)OCC(CC)CCCC)c1 (stereo not drawn),inactive
2,C[C@]12CCC(=O)C(O)=C1CC[C@@H]1[C@@H]2CC[C@]2(C)C(=O)CC[C@@H]12,inactive
3,Oc1cc(Cl)ccc1Oc1ccc(Cl)cc1Cl,22.4 µM (active) and 16.9 µM (active)
4,CCC(C)(c1ccc(O)cc1)c1ccc(O)cc1,inactive
5,O=C(NC(=O)c1c(F)cccc1F)Nc1ccc(Cl)cc1,inactive
6,c1cc(OCC2CO2)ccc1Cc1ccc(OCC2CO2)cc1 (stereo not drawn),inactive
7,C#CCOS(=O)OC1CCCCC1Oc1ccc(C(C)(C)C)cc1 (stereo not drawn),inactive
8,CCN(CC)C(=O)SCc1ccc(Cl)cc1,inactive
9,CC(C)Oc1cc(-n2nc(C(C)(C)C)oc2=O)c(Cl)cc1Cl,inactive
10,O=C(Nc1ccc(Br)cc1)c1cc(Br)cc(Br)c1O,inactive and 43.6 µM (active)
11,CNC(=O)Oc1cccc2c1OC(C)(C)O2,inactive
12,CC(C)=CC1C(C(=O)OCc2coc(Cc3ccccc3)c2)C1(C)C (stereo not drawn),inactive
13,NNC(N)=S,inactive
14,Nc1cccnc1,inactive
15,CN(C)c1ccc(C(=O)c2ccc(N(C)C)cc2)cc1,inactive
16,N#Cc1cc(Br)c(O)c(Br)c1,inactive
17,O=[N+]([O-])c1ccc(O)c([N+](=O)[O-])c1,inactive
18,CCN(CC)C(=O)/C(Cl)=C(\C)OP(=O)(OC)OC,inactive
19,Oc1cc(Cl)c(Cl)cc1Cl,inactive

row,Structure (SMILES),Potency
1,CCOC(=S)S,inactive
2,COP(=S)(OC)Oc1ccc([N+](=O)[O-])cc1,inactive
3,O=S(=O)(Oc1ccc(Cl)cc1)c1ccc(Cl)cc1,inactive
4,N#CC(Br)Br,inactive
5,CCOP(=S)(OCC)O/N=C(\C#N)c1ccccc1,inactive
6,CCC(C)(C)c1ccc(O)cc1,inactive and 43.6 µM (active)
7,Nn1cnnc1,inactive
8,NC(=S)Nc1ccccc1,55.9 µM (active) and inactive
9,Nc1ccncc1,inactive
10,CC(O)CCO (stereo not drawn),inactive
11,Oc1c(Cl)c(Cl)c(Cl)c(Cl)c1Cl,inactive
12,CCOc1cc(Oc2ccc(C(F)(F)F)cc2Cl)ccc1[N+](=O)[O-],inactive
13,CCOc1cc(C=O)ccc1O,inactive
14,CC(C)c1ccc(CO)cc1,inactive
15,CCOC(=O)C(C)OC(=O)c1cc(Oc2ccc(C(F)(F)F)cc2Cl)ccc1[N+](=O)[O-] (stereo not drawn),inactive
16,Clc1nc(Cl)nc(Cl)n1,inactive
17,O=C1C=CC(=O)C=C1,inactive
18,CCOCN(C(=O)CCl)c1c(C)cccc1CC,inactive
19,C=CCc1ccc(OC)cc1,inactive
